Source: PubChem BioAssay (NCATS)
Results filed as inconclusive are left out. Active and inactive are the calls of the source. Calls come from the whole dose curve; as a rule, active = well fitted curve in the direction sought with a large enough effect; inconclusive = small, poorly fitted or top-dose-only effect, or another doubt; inactive = no such curve, though single readings can be large; an effect the other way counts as inactive or inconclusive.

Assays:
[1] = system: HACAT; experiment: qHTS assay to identify novel small-molecules to repurpose for Merkel cell carcinoma treatment (AID 1296009); conditions: MCC and control cell lines, CellTiter-Glo viability, 72 h; at 44.8 µM (top of the series) unless noted; note: nearly all actives have a fitted effect of over 60% in size
Method in brief: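 72 hr, 37 degree celsius; NPC 8-pt / MIPE 11-pt dose response; compound pinned in DMSO; CellTiter-Glo, 10 min RT, luminescence; normalized to no-cell and DMSO controls.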

[2] = system: C33A; experiment: Primary qHTS to identify gynecologic anti-cancer compounds using libraries of approved drugs and bioactive compounds (AID 1345084); conditions: Gynecologic cancer cell panel viability, ATPlite luminescence, 48 h; series mostly up to 57.5 µM; note: nearly all actives have a fitted effect of over 55% in size
Method in brief: (§1)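 In this quantitative HTS, cell killing is estimated from loss of ATP-dependent luciferase light. Cells see five compound concentrations over a 48 h exposure.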

[3] = system: CAOV3; experiment: as above; conditions: Gynecologic cancer cell panel viability, ATPlite luminescence, 48 h; series mostly up to 57.5 µM
Method in brief: as §1

[4] = system: CASKI; experiment: as above; conditions: Gynecologic cancer cell panel viability, ATPlite luminescence, 48 h; series mostly up to 57.5 µM
Method in brief: as §1

[5] = system: Es-2; experiment: as above; conditions: Gynecologic cancer cell panel viability, ATPlite luminescence, 48 h; series mostly up to 57.5 µM
Method in brief: as §1

[6] = system: HeLa; experiment: as above; conditions: Gynecologic cancer cell panel viability, ATPlite luminescence, 48 h; series mostly up to 57.5 µM
Method in brief: as §1

[7] = system: Hek293T; experiment: as above; conditions: Gynecologic cancer cell panel viability, ATPlite luminescence, 48 h, control line for the selectivity index; series mostly up to 57.5 µM
Method in brief: as §1

[8] = system: JEG-3; experiment: as above; conditions: Gynecologic cancer cell panel viability, ATPlite luminescence, 48 h; series mostly up to 57.5 µM
Method in brief: as §1

Measured: Potency

C=C1C[C@]23C[C@H]1CC[C@H]2[C@]1(C)CC[C@H](O)[C@@](C)(C(=O)O)[C@H]1[C@@H]3C(=O)O
inactive: all assays above

CC/C=C\C(O)C(O)C1=C(C)C(=O)C2(O1)C(=O)NC(OC)(C(=O)c1ccccc1)C2O (stereo unspecified)
inactive: [1] inactive [at 17.4 µM] | [2] | [3] | [4] | [5] | [6] | [7] | [8]

C=C1C[C@]23C[C@@]1(O)CC[C@H]2[C@@]12C=C[C@H](O)[C@@](C)(C(=O)O1)[C@H]2[C@@H]3C(=O)O
inactive: all assays above

CC1(C)CC[C@]2(C(=O)O[C@@H]3O[C@H](CO)[C@@H](O)[C@H](O)[C@H]3O)[C@H](O)C[C@]3(C)C(=CCC4[C@@]5(C)CC[C@H](O[C@@H]6OC[C@@H](O)[C@H](O)[C@H]6O)[C@@](C)(C(=O)O)C5CC[C@]43C)[C@@H]2C1 (stereo partly specified)
inactive: [1] inactive [at 17.4 µM] | [2] | [3] | [4] | [5] | [6] | [7] | [8]

C=CC1(C)CC2CCC3C(C)(C(=O)O)CCCC3(C)C2=CC1=O (stereo unspecified)
inactive: all assays above

N[C@@H](CC(=O)Nc1ccc(Oc2cc(F)c(F)cc2Br)cc1)C(=O)O
inactive: all assays above

COC(=O)[C@H](c1ccccc1Cl)N1CCC2SC(=O)C=C2C1 (stereo partly specified)
inactive: all assays above

O=C(C1OC1/C=C/c1ccc2c(c1)OCO2)N1CCCCC1 (stereo unspecified)
inactive: all assays above

COc1ccc(/C=C/C(N)=O)cc1OC
inactive: all assays above

C=C1C(O)CCC2(C)CC3(OC)OC(=O)C(C)=C3CC12 (stereo unspecified)
inactive: all assays above

COc1cc(/C=C/C(=O)O[C@@H]2C[C@](O)(C(=O)O)C[C@@H](O)[C@H]2O)ccc1O
inactive: all assays above

CC(O)C(=O)/C=C/C=C/C(=O)OC1C=C2COC(=O)C2(O)C2(C)CCCC(C)(C)C12 (stereo unspecified)
inactive: [1] inactive [at 17.4 µM] | [2] | [3] | [4] | [5] | [6] | [7] | [8]

N=C(N)c1ccc2nc(-c3cc(CC(=O)NC(CC(=O)O)C(=O)O)cc(-c4cc(S(N)(=O)=O)ccc4O)c3O)[nH]c2c1 (stereo unspecified)
inactive: all assays above

C=C(C)[C@@H]1CC[C@]2(C)CC[C@]3(C)C(CCC4[C@@]5(C)CC[C@H](O)C(C)(C)C5CC[C@]43C)C12 (stereo partly specified)
inactive: [1] inactive [at 17.4 µM] | [2] | [3] | [4] | [5] | [6] | [7] | [8]

C=C1CC23CC1CCC2C12OC(=O)C(C)(C(O)CC1O)C2C3C(=O)O (stereo unspecified)
inactive: all assays above

Fc1ccccc1-c1nc2ccn(Cc3ccc(-c4ccc(C(F)(F)F)cc4C(F)(F)F)nn3)cc-2n1
inactive: all assays above

COC(=O)[C@]1(Cc2ccc(O)c(CC=C(C)C)c2)OC(=O)C(O)=C1c1ccc(O)cc1
inactive: [1] inactive [at 17.4 µM] | [2] | [3] | [4] | [5] | [6] | [7] | [8]
